From PubChem BioAssay (Tox21)
Values without a mark were called inactive. Activity calls are given as the source filed them. Calls follow the shape of the dose curve; as a rule, active = well fitted curve in the direction sought with a large enough effect in the repeat runs; inconclusive = weak or mixed curves; inactive = flat fitted curve, though single readings scatter.

Assay: qHTS assay to test for compound auto fluorescence at 590 nm (red) in HepG2 cells (AID 720674)
Details: HepG2 autofluorescence, red 540/590 nm, 1 h; series mostly up to 46 µM; fluorescence, relative to Rose Bengal: at the top concentration
Source text: U.S. Tox21 Program National Center for Advancing Translational Sciences [NCATS] NIH Chemical Genomics Center [NCGC] U.S. Environmental Protection Agency [EPA] National Institutes of Environmental Health Sciences [NIEHS] National Toxicology Program [NTP] U.S. Food and Drug Administration [FDA] Tox21 Assay Overview: Compound auto fluorescence often interferes with screening of the compound library against various biological targets and signaling pathways. Some of these compounds may have fluorophoric properties. Such properties may interfere with the assay outputs resulting in false positives and/or negatives. To decrease such complications and ensure the compound activities are relevant in terms of biological response, the Tox21 10K compound library was screened for auto fluorescence. From the fluorophores used as reporter signals in our screening assays, the auto fluorescence equivalencies of compounds against three fluorophores have been evaluated: Triamterene, Fluorescein and Rose Bengal sodium for blue, green and red fluorescence, respectively. The fluorescence intensities were measured using Excitation/Emission wavelengths at 405/460nm, 485/535nm and 540/590nm for blue, green and red labels, respectively. This assay includes the red fluorescence data.
Tox21 Assay Protocol Summary: 2,000 HepG2 cells in 5 uL of culture medium (MEM containing 10% FBS) per well were dispensed into black wall/clear bottom 1536-well plates using a Multidrop Combi Dispenser (ThermoFisher Scientific, Waltham, MA). The assay plates were incubated overnight at 37 C to allow cell attachment to the well bottom, followed by the transfer of 23 nL compound or DMSO vehicle by a pintool work station (Kalypsys , San Diego, CA). After the assay plates were incubated for 1 hr at 37 C and 5% CO2, fluorescence intensities in the assay plates were measured by an Envision (PerkinElmer, Shelton, CT) plate reader using three labels for measuring blue, green and red fluorescence at […] 460, 535 and 590 nm respectively.
% is scaled to controls: 0 for no effect and ±100 for the full control effect.

Compound | outcome | fluorescence, relative to Rose Bengal
Oc1c(Cl)cc(Cl)cc1Cl | inactive | –
C[C@H]1CC[C@]2(NC1)O[C@H]1C[C@H]3[C@@H]4CC[C@H]5C[C@@H](O[C@@H]6O[C@H](CO)[C@H](O[C@@H]7O[C@H](CO)[C@@H](O)[C@H](O[C@@H]8OC[C@@H](O)[C@H](O)[C@H]8O)[C@H]7O[C@@H]7O[C@H](CO)[C@@H](O)[C@H](O)[C@H]7O)[C@H](O)[C@H]6O)CC[C@]5(C)[C@H]4CC[C@]3(C)[C@H]1[C@@H]2C | – | -0.252%
CC(=O)OCC(=O)[C@H]1CC[C@H]2[C@@H]3CC[C@H]4C[C@H](O)CC[C@]4(C)[C@H]3C(=O)C[C@]12C | – | 0.228% [at 18.6 µM]
CNC1(c2ccccc2Cl)CCCCC1=O (stereo not given) | inactive | –
O=C1C=C2C=C[C@@H]3C[C@@]2(O1)[C@H]1CCCCN31 | – | -0.18%
CNC(=O)Oc1ccccc1C(=O)Nc1ccccc1 | – | 0.212%
OC(c1ccccc1)(c1ccccc1)C1CN2CCC1CC2 (stereo not given) | – | -0.341%
CC(=O)[C@@]1(O)CC[C@H]2[C@@H]3CCC4=CC(=O)CC[C@]4(C)C3(F)[C@@H](O)C[C@@]21C (stereo not given in full) | – | 0.0282%
CN1CCCC(=C(c2cccs2)c2cccs2)C1 | – | 0.0291%
OCC(c1ccc(Cl)cc1)c1ccc(Cl)cc1 | – | 0.0641% [at 91.3 µM]
CN1CSC(=S)N(C)C1 | inactive | –
C[C@@H](Cc1ccccc1)N(C)C | – | -0.603%
COC(COC(N)=O)C1=C(N2CC2)C(=O)C(C)=C(N2CC2)C1=O (stereo not given) | – | 0.186%
C[C@@H]1[C@H](O)[C@@H](C)/C=C/C=C/CC/C=C/C=C/C=C/C=C/[C@H](O[C@H]2O[C@@H](C)[C@H](O)[C@@H](N)[C@H]2O)CC2O[C@](O)(C[C@@H](O)[C@H](O)CC[C@@H](O)C[C@@H](O)C[C@@H](O)CC(=O)O[C@H]1C)C[C@H](O)[C@H]2C(=O)O | – | -0.0327%
CCc1cc(OC)c(C[C@@H](C)N)cc1OC | – | -0.258% [at 95.7 µM]
Cc1ccccc1-n1c(CF)nc2ccc(N)cc2c1=O | – | -0.52%
O=C1CN=C(c2ccccc2)c2cc(Cl)ccc2N1 | – | -0.163%
CCC1(c2cnc[nH]2)Cc2ccccc2C1 | inactive | –
Clc1ccccc1-c1ccccc1Cl | – | -0.0663% [at 95.7 µM]
Cc1nnc2n1-c1sc(CCc3ccc(CC(C)C)cc3)cc1C(c1ccccc1Cl)=NC2C (stereo not given) | – | 0.291%

Compound | outcome | fluorescence, relative to Rose Bengal
Cc1ccc(N(SC(F)(Cl)Cl)S(=O)(=O)N(C)C)cc1 | – | 0.0623% [at 91.3 µM]
Oc1cccc[c]1[Hg][Cl] | – | -0.168%
C[N+]1([O-])[C@@H]2CC(OC(=O)[C@H](CO)c3ccccc3)C[C@H]1[C@@H]1O[C@@H]12 (stereo not given in full) | inactive | –
C[C@]12CC[C@H](O)C[C@H]1CC[C@@H]1[C@@H]2CC[C@]2(C)[C@@H](c3ccc(=O)oc3)C[C@H]3O[C@]132 | – | -0.238%
CNC(C)Cc1ccccc1 (stereo not given) | – | -0.129% [at 91.3 µM]
C[C@@H](N)C(=O)c1ccccc1 | – | 0.304% [at 95.7 µM]
COc1ccc2c(c1)C13CCCC[C@@H]1C(C2)N(C)CC3 (stereo not given in full) | – | -0.0461%
CC(C)C[C@H](CN)CC(=O)O | – | 0.666%
C/C=C(\CC)C(=O)NC(N)=O | – | 0.404%
CCC/C=C/C=C/C(=O)O[C@H]1/C(=C/C(=O)OC)C[C@H]2C[C@H]([C@@H](C)O)OC(=O)C[C@H](O)C[C@@H]3C[C@H](OC(C)=O)C(C)(C)[C@](O)(C[C@@H]4C/C(=C/C(=O)OC)C[C@H](/C=C/C(C)(C)[C@]1(O)O2)O4)O3 | – | 0.116%
O=C1CCO1 | – | 0.414%
C[C@]12CC[C@H](OS(=O)(=O)O)CC1=CC[C@@H]1[C@@H]2CC[C@]2(C)C(=O)CC[C@@H]12 | – | 0.491%
CCC1(CC)C(=O)NC(=O)N(C)C1=O | – | -0.221%
CC(N)Cc1ccc(O)cc1 (stereo not given) | – | 0.776%
Cc1cccc(C(C)c2cnc[nH]2)c1C (stereo not given) | – | -0.732%
C=CCC1(C(C)CCC)C(=O)N=C(S)NC1=O (stereo not given) | – | -0.0506%
C[N+]1(C)[C@@H]2CC[C@H]1CC(OC(=O)c1c[nH]c3ccccc13)C2 (stereo not given in full) | – | 0.0335%
CN(C)CCCCCCN(C)C | – | 0.089% [at 91.3 µM]
CNC(C)CC1CCCCC1 (stereo not given) | – | 0.278%
c1ccccc1 | – | 0.282% [at 91.3 µM]
